Compound activity as filed in PubChem BioAssay.
The entries come from a sample that favours hits as a whole.
BL2 CD40 inh = inhibitors of CD40-induced NF-kB signaling, primary screen, BL2 cells, luciferase reporter, single point | CD40L-induced, 4 h | inhibition, % at 10 µM | actives 0.94% (n = 83,000);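 active means mean inhibition of at least 50% with a set share of replicates also reaching that level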;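 further: 0% = neutral control wells and 100% = IKK inhibitor VII at 50 µM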
An asterisk follows results filed as active; [ ] = dose if it differs, or a comment.

SMILES	BL2 CD40 inh
O=C(C#Cc1ccccc1)c1ccccc1	89*
CC(C)C#Cc1ccc([C@@H]2[C@H]3CN(S(=O)(=O)c4ccccc4)CC(=O)N3[C@H]2CO)cc1	11[25 µM]
O=C(NCCN1CCOCC1)c1cccc(S(=O)(=O)N2CCCC2)c1	2
COc1cccc(-c2cc3nc4c(c(NCC(C)(C)CN(C)C)n3n2)CCCC4)c1	63*
CC1=C(C#N)c2nc(N)c(C#N)c(C)c2/C1=C\c1ccccc1	49*
Cc1ccc(N2C(=O)c3cccc4c([N+](=O)[O-])ccc(c34)C2=O)c2cccnc12	2
Cc1nc2ccccc2c(=O)n1CCN1CCOCC1	-4
CN(C)C(=O)C[C@@H]1C=C[C@@H](NC(=O)c2ccc(F)cc2)[C@H](CO)O1	-4[25 µM]
O=C1C(=NO)CCc2ccccc21	35*
CC(C)c1cccc(NC(=O)C[C@H]2CC[C@H]3[C@@H](COc4ccc(NS(=O)(=O)c5ccccc5Cl)cc4C(=O)N3C)O2)c1	24[25 µM]
CCC(=O)N1CCCCN2[C@H](C1)[C@H](c1ccc(C#Cc3ccccc3)cc1)[C@@H]2CO	12[25 µM]
C[C@H](CO)N1C[C@H](C)[C@@H](CN(C)C(=O)Nc2cccc(Cl)c2Cl)OCc2ccccc2-c2ccccc2C1=O	20[25 µM]
COCCNC(=O)c1ccc(Cl)c(Cl)c1	7
CO[C@H](C(=O)N(C)C[C@@H]1OCc2ccccc2-c2c(n(C)c3ccccc23)C(=O)N([C@H](C)CO)C[C@H]1C)c1ccccc1	0[25 µM]
O=C(C1CC1)N1C[C@@H]2[C@H](c3ccccc31)[C@@H](CO)N2S(=O)(=O)c1ccccc1	3
C[C@@H]1CN(C)C(=O)c2cccc(N(C)C)c2O[C@H]1CN(C)C	0
C[C@H]1CN([C@@H](C)CO)C(=O)CCCn2cc(nn2)CO[C@H]1CN(C)C(=O)Nc1cccc2ccccc12	0[25 µM]
C[C@H]1CN(C)C(=O)c2ccccc2O[C@H]1CN(C)S(C)(=O)=O	11
C[C@@H]1CCCCO[C@@H](CN(C)C(=O)Nc2ccc3c(c2)OCO3)[C@H](C)CN([C@@H](C)CO)C(=O)c2cc(NS(=O)(=O)c3cccs3)ccc2O1	-5
COc1ccc2c3c(n(C)c2c1)[C@@H](CO)N(Cc1cccnc1)CC31CN(C(=O)c2cccnc2)C1	-10[25 µM]
O=C(O)c1ccc(Nc2nc3c(s2)CCCC3)cc1	72*
CC12CN3CC(C)(CN(C1)C3c1ccc3c(c1)OCO3)C2=O (stereo not given)	36*
C[C@@H]1CN([C@H](C)CO)C(=O)Cc2cc(NS(=O)(=O)c3ccc(F)cc3)ccc2O[C@H]1CN(C)CC1CCCCC1	59*
CC(C)Cc1nnc(NC(=O)c2cc3c(s2)CCC3)s1	-36
C[C@@H]1CN([C@H](C)CO)C(=O)c2cc(N(C)C)ccc2O[C@@H](C)CCCCO[C@H]1CN(C)S(=O)(=O)c1ccc(F)cc1	3[25 µM]
SMILES	BL2 CD40 inh
CCc1csc(N2[C@H](C#N)[C@H](c3ccc(C#Cc4ccc(F)cc4)cc3)[C@H]2CO)n1	77*[25 µM]
CCc1cnc(N2[C@H](C#N)[C@H](c3ccc(C#CCC4CCCC4)cc3)[C@@H]2CO)s1	56*[25 µM]
CCn1c2ccccc2nc2cc3c(cc21)c(Cl)c(=O)c1ccccc13	90*
O=C(C[C@H]1CC[C@@H](NC(=O)c2ccc3c(c2)OCO3)[C@@H](CO)O1)NCc1ccc(Oc2ccccc2)cc1	-3[25 µM]
C=C1C(=O)OC2C=C(CO)CCC=C(CO)CC(OC(=O)C(C)C)C12 (stereo not given)	87*
C[C@@H]1CN([C@@H](C)CO)C(=O)c2ccccc2-c2ccccc2CO[C@@H]1CN(C)Cc1ccccc1	15
CCCCCCCCNC(=O)C(Cc1ccc(OCc2ccncc2)cc1)NC(=O)C1CCC(CN)CC1 (stereo not given)	8[25 µM]
C[C@@H]1CN([C@H](C)CO)C(=O)c2ccccc2-c2ccccc2CO[C@H]1CN(C)C(=O)Oc1ccccc1	3
CC(=O)Nc1cccc2c1O[C@@H](CN(C)C)[C@H](C)CN(C)C2=O	11
COc1ccc2c3c([nH]c2c1)[C@H](CO)N(C(=O)Nc1cccc(F)c1)CC31CCN(S(=O)(=O)c2cccc(C)c2)CC1	80*[25 µM]
COc1ccc(C(=O)Nc2cccc(OC(=O)c3ccco3)c2)cc1	-26
C[C@H](CO)N1C[C@H](C)[C@@H](CN(C)Cc2ccc(C(=O)O)cc2)OCc2ccccc2-c2ccccc2C1=O	-10
CCCC(=O)O[C@]1(C(=O)COC(C)=O)CC[C@H]2[C@@H]3C[C@H](F)C4=CC(=O)C=C[C@]4(C)[C@@]3(F)[C@@H](O)C[C@@]21C	56*
Cc1cc(C)c2c(N)c(C(=O)NC3CC3)sc2n1	-5
C[C@H]1CN(C)C(=O)c2cccc(N(C)C)c2O[C@H]1CN(C)C(=O)OC(C)(C)C	7
O=C(NC1=NCCS1)c1ccc(N2CCCC2=O)cc1	-32
CC(C)C1C(=O)N(S(C)(=O)=O)[C@@H]2CCN(C(=O)/C=C/CN3CCCCC3)[C@@H]12 (stereo not given in full)	-5[25 µM]
O=C(c1cc(-c2ccc(O)cc2)on1)N1CCCCCC1	-45
COc1c(C(=O)Nc2ccc(Cc3ccncc3)cc2)ccc2ccccc12	-25
N#CC(Cc1ccc(O)cc1)c1ccc(O)cc1 (stereo not given)	12[25 µM]
O=C(c1ccc(-c2ccc([N+](=O)[O-])cc2)o1)N1CCCC(C(F)(F)F)C1 (stereo not given)	61*
O=C(NC1CCCC1)[C@@H]1[C@@H](CO)[C@@H]2Cn3c(cccc3=O)[C@@H]2N1CC1CCOCC1	-2
C/C=C/c1ccc([C@@H]2[C@H](CN(C)S(=O)(=O)c3ccccc3)N[C@@H]2CO)cc1	5
Clc1nc(CN2CCOCC2)nc2sc3c(c12)CCC3	-1
COc1cccc(-c2ccc(C3[C@@H]4CN(C(=O)C5CCC5)C[C@H]3N4)cc2)c1 (stereo not given in full)	3
SMILES	BL2 CD40 inh
CC1Cc2ccccc2N1C(=O)c1cnsn1 (stereo not given)	7
COCCNC(=O)C[C@H]1CC[C@@H]2[C@H](COC[C@@H](O)CN2Cc2ccc(Cl)c(Cl)c2)O1	7[25 µM]
Cc1cc(Nc2cccc([N+](=O)[O-])c2)n2c(nc3ccccc32)c1C#N	78*
CCCN1C[C@H](C)[C@@H](OC)CN(C)C(=O)c2cc(NC(=O)NC3CCCC3)ccc2OC[C@H]1C	-7
CC(C)NC(=O)Nc1ccc2c(c1)C(=O)N(C)C[C@@H](C)[C@H](CN(C)S(C)(=O)=O)O2	2
COc1ccc(CN(C)C[C@H]2Oc3ccc(NS(=O)(=O)c4ccc(Cl)cc4)cc3CC(=O)N([C@@H](C)CO)C[C@@H]2C)cc1	13
COc1ccc(NC(=O)Nc2ccc3c(c2)C(=O)N([C@H](C)CO)C[C@@H](C)[C@H](CN(C)Cc2ccc(C(F)(F)F)cc2)OCCCC[C@H](C)O3)cc1	1
c1ccc(CCc2nc(-c3ccccn3)no2)cc1	-80
O=C(C[C@H]1CC[C@@H]2[C@H](COC[C@H](O)CN2Cc2ccc(C(F)(F)F)cc2)O1)N1CCc2ccccc2C1	10[25 µM]
C[C@@H]1CN([C@H](C)CO)C(=O)c2cc(NS(=O)(=O)c3ccc(Cl)cc3)ccc2O[C@@H](C)CCCCO[C@H]1CN(C)Cc1ccc(Cl)c(Cl)c1	28
N#C[C@@H]1[C@H](c2ccc(C#Cc3ccc(F)cc3)cc2)[C@@H](CO)N1C(=O)C1CCC1	90*[25 µM]
CO[C@@H]1CN(C)C(=O)c2ccc(NC(=O)C3CCC3)cc2OC[C@H](C)N(Cc2nccs2)C[C@@H]1C	-4
C[C@H](CO)N1C[C@H](C)[C@@H](CN(C)C(=O)Nc2ccccc2C(F)(F)F)OCc2ccccc2-c2c(n(C)c3ccccc23)C1=O	8[25 µM]
OC(COc1ccc(-c2ccccc2)cc1)CN1CCCCC1 (stereo not given)	-18
Cc1cccc(-c2ccc(C3[C@@H]4CN(C(=O)Nc5ccccc5)C[C@H]3N4)cc2)c1 (stereo not given in full)	0
COc1ccccc1-c1ccc([C@H]2[C@@H](CO)N(C(=O)C3CCCC3)[C@H]2C#N)cc1	-15
C[C@@H]1CCCCO[C@H](CN(C)Cc2ccc(C(F)(F)F)cc2)[C@H](C)CN([C@@H](C)CO)C(=O)c2cc(NS(=O)(=O)c3ccc(Cl)cc3)ccc2O1	31
